According to PubChem BioAssay AID1224858 (National Center for Advancing Translational Sciences (NCATS), 2016):
Results filed as inconclusive are left out. A number with no mark means an inactive call. The source made the active and inactive calls. The call rests on the fitted dose curve; in most records, active means well fitted inhibition curve with a large enough effect; inconclusive means small, poorly fitted or top-dose-only effect; inactive means no such curve, though single readings can be large or run the other way.

Experiment: Confirmation assay for measurement of the activity of small molecule inhibitors on Zika virus induced Caspase-3 activity in human astrocytes
Conditions: ZIKV-induced caspase-3/7 luminescence, 6 h; series mostly up to 46.1 µM; activity, negative = inhibition: at the top concentration
Text: National Center for Advancing Translational Sciences [NCATS] Johns Hopkins University School of Medicine Florida State University Assay Overview: Increase in the Caspase-3 activity indicates an activation of apoptosis cell death pathway caused by Zika virus infection in certain types of neuronal cells including human neural progenitor cells (hNPCs), astrocytes, and astrocytoma cell line (SNB-19). This cell-based caspase-3 activity assay measures the increased caspase-3 activity in the human astrocytes after a 6-hour Zika virus infection with a luminescence readout. A decrease in the luminescence signal in this assay by small molecule treatment indicates an inhibitory effect of that small molecule on the Zika virus induced caspase-3 activity that may correlate with its effect on reduction of Zika virus caused cell death.
Assay Protocol Summary: The medium for astrocytes contains AM basal medium (ScienCell, Cat.# 1801), AGS (ScienCell, Cat.# 1801), 10% FBS, and 1% Pen/Strep. A Caspase-Glo 3/7 assay kit (catalog number G8092; Promega, Madison, WI) was used to detect caspase-3 activity induced by Zika virus infection in human cells. The reagent mixture was reconstituted as described in the protocol from the manufacturer. Polystyrene tissue culture treated and PDL coated white plates were obtained from Greiner Bio-One (Monroe, NC). Cells were seeded in 384- or 1536-well assay plates and cultured at 37 C with 5% CO2 for 16 to 20 hours. The typical cell seeding density in the 1536-well plate assay is 350 cells/well in 3 ul medium for astrocytes in tissue culture treated plates. Compounds were added to cells and incubated for one hour before addition of ZIKV solution to cells (2 FFU/cell). After incubation at 37 C with 5% CO2 for 6 hours, the reagent mixture of Caspase-Glo 3/7 assay kit was added to each well, followed by incubation at room temperature for 30 minutes. The luminescence intensity of the assay plates was measured using a ViewLux plate reader (PerkinElmer). Data were normalized by using the cell-containing wells without ZIKV as a negative control (0% induction of caspase 3/7 activity) and wells containing ZIKV infected cells (Caspase-3 activity induced) as a positive control (100% induction of caspase 3 activity). The percentage inhibitions of the increased Caspase-3 activity by small molecule inhibitors were then calculated.

Row | SMILES | Potency | activity, negative = inhibition
1 | Clc1ccccc1-c1nc(-c2ccncc2)no1 | 6.15 µM (active) | 
2 | O=C(Nc1ccc(OC(F)(F)F)cc1)c1sccc1NCc1ccnc2ccccc12 | 7.74 µM (active) | 
3 | O=C(O)c1cc([N+](=O)[O-])ccc1NCCCc1ccccc1 | 8.69 µM (active) | 
4 | N#C/C(=C\c1ccc(O)c(O)c1)C(=O)Nc1ccccc1 | 21.8 µM (active) | 
5 | C[C@@H]1CCN(C(=O)CC#N)C[C@H]1N(C)c1ncnc2[nH]ccc12 |  | -16.5%
6 | CCCCCCCCCCCC(=O)[O][Sn]([CH2]CCC)([CH2]CCC)[O]C(=O)CCCCCCCCCCC |  | -15%
7 | NC(N)=NN=C(/C=C/c1ccc([N+](=O)[O-])o1)/C=C/c1ccc([N+](=O)[O-])o1 |  | -25.3%
8 | CCCCC1C(=O)N(c2ccccc2)N(c2ccc(O)cc2)C1=O (stereo not given) |  | -36.2%
9 | CN(C)c1cc(NC(=O)CNC(C)(C)C)c(O)c2c1C[C@@H]1C[C@H]3[C@H](N(C)C)C(=O)C(C(N)=O)=C(O)[C@@]3(O)C(=O)C1=C2O |  | -3.13%
10 | NC(=O)c1cccc2[nH]c(-c3ccc([C@H]4CCCN4)cc3F)nc12 | 13.8 µM (active) | 
11 | C/C(=N\O)c1ccc(OCC(=O)N2CCCCC2)cc1 | 9.75 µM (active) | 
12 | Nc1ccc(O)c(C(=O)O)c1 |  | -0.275%
13 | CNC1[C@H](O)C(O[C@@H]2C(O)C(O[C@H]3O[C@H]([C@@H](C)NC)CC[C@H]3N)[C@@H](N)C[C@H]2N)OC[C@]1(C)O (stereo not given in full) |  | 27.9%
14 | Cc1ccc2c(n1)Oc1ccc(C(C)C(=O)OCC(=O)N(C)C)cc1C2 (stereo not given) | 19.5 µM (active) | 
15 | COc1ccc(/C=C/C(=O)Nc2ccccc2C(=O)O)cc1OC | 13.8 µM (active) | 
16 | COc1cccc(-c2cc(=O)c3ccccc3o2)c1N | 6.9 µM (active) | 
17 | Nc1ncnc2c1ncn2[C@@H]1O[C@@H](CO)[C@H](O)[C@H]1O |  | -6.91% [at 23.8 µM]
18 | COc1ccc(C=CC(=O)Nc2ccccc2C(=O)O)cc1OC | 17.3 µM (active) | 
19 | COc1ccc(-c2coc3cc(O)ccc3c2=O)cc1 | 15.5 µM (active) | 
20 | O=C(O)[C@@H](c1ccc(OCc2ccc3ccccc3n2)cc1)C1CCCC1 | 8.69 µM (active) | 

Row | SMILES | Potency | activity, negative = inhibition
21 | CCCS(=O)c1ccc2nc(NC(=O)OC)[nH]c2c1 (stereo not given) | 13.8 µM (active) | 
22 | O=C(O)c1cccc(-c2noc(-c3ccccc3F)n2)c1 | 3.88 µM (active) | 
23 | CCN1CCC(n2cc(CNc3cc(Cl)c4ncc(C#N)c(Nc5ccc(F)c(Cl)c5)c4c3)nn2)CC1 |  | -8.22%
24 | COc1cccc(-c2ccc(NC(=O)C3=C(C(=O)O)CCC3)c(F)c2)c1 | 2.45 µM (active) | 
25 | Cc1cccc(/C=C/c2ccccc2)n1 | 10.9 µM (active) | 
26 | CC(O)=C(C#N)C(=O)Nc1ccc(C(F)(F)F)cc1 | 1.09 µM (active) | 
27 | CC[C@]1(O)C[C@H]2CN(CCc3c([nH]c4ccccc34)[C@@](C(=O)OC)(c3cc4c(cc3OC)N(C=O)[C@H]3[C@@](O)(C(=O)OC)[C@H](OC(C)=O)[C@]5(CC)C=CCN6CC[C@]43[C@@H]65)C2)C1 |  | 4.34%
28 | Cc1nc(-c2ccc(OCC(C)C)c(C#N)c2)sc1C(=O)O | 2.18 µM (active) | 
29 | CC(=Cc1ccccc1)C=C1SC(=S)N(CC(=O)O)C1=O | 19.5 µM (active) | 
30 | O=C(O)c1ccccc1Nc1cccc(C(F)(F)F)c1 | 6.9 µM (active) | 
31 | COc1cc(NC(C)CCCN)c2ncccc2c1 (stereo not given) |  | 3.92%
32 | COCCn1c2c([n+](Cc3cnccn3)c1C)C(=O)c1ccccc1C2=O | 5.48 µM (active) | 
33 | O=C(CS)Nc1ccccc1 |  | 14%
34 | CC=CC[C@@H](C)C(=O)[C@H]1C(=O)N[C@@H](C(C)C)C(=O)N(C)CC(=O)N(C)[C@@H](CC(C)C)C(=O)N[C@@H](C(C)C)C(=O)N(C)[C@@H](CC(C)C)C(=O)N[C@@H](C)C(=O)N[C@H](C)C(=O)N(C)[C@@H](CC(C)C)C(=O)N(C)[C@@H](CC(C)C)C(=O)N(C)[C@@H](C(C)C)C(=O)N1C |  | 3.51%
35 | Oc1ccc(/C=C/c2cc(O)cc(O)c2)cc1 | 15.5 µM (active) | 
36 | CC(=O)Oc1ccccc1C(=O)Nc1ncc([N+](=O)[O-])s1 | 1.58 µM (active) | 
37 | c1ccc2[nH]c(-c3cscn3)nc2c1 | 9.75 µM (active) | 
38 | CN1CC(=O)N2C(Cc3c([nH]c4ccccc34)[C@H]2c2ccc3c(c2)OCO3)C1=O (stereo not given in full) |  | 9.65%
39 | O=S(=O)(O)CCSSCCS(=O)(=O)O |  | 2.17%
40 | CC1=C(CO)C(=O)O[C@@H]([C@@H](C)[C@H]2CC[C@H]3[C@@H]4C[C@H]5O[C@]56[C@@H](O)C=CC(=O)[C@]6(C)[C@@H]4CC[C@]23C)C1 |  | -6.03%
